Where a name gives a salt, the structure may show the parent alone.

Holding throughout (conditions): compound concentration in added solution (µM; 5 µl added to 20 µl cells): 10; 18 h
Assay [1] deals with A431. The assay can be described thus: LBPA endosome anti-LBPA integrated intensity (sum per cell), Z-score; higher = more LBPA staining. In a few lines:
(§1)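 Four 20× images per well were taken of HeLa MZ or A431 cells that had been seeded at 3,500 per well in 20 µl onto 5 µl of 10 µM compound solution in duplicate 384-well imaging plates. Before imaging, cells were incubated 18 h, fixed in 4% PFA and stained with 6C4 anti-LBPA antibody, filipin, propidium iodide and CellTracker green. Values are Z-scores normalised in AcuityXpress from MetaXpress-derived per-cell integrated LBPA or filipin intensity, either whole-cell or within LBPA endosomes.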

Assay [2] concerns HeLa MZ. The assay is described as above. The method in brief:
as §1

Assay [3] relates to A431. The assay can be described thus: whole-cell filipin (free cholesterol) integrated intensity, Z-score; higher = more cholesterol staining. The method in brief: as §1
Assay [4] concerns HeLa MZ. The description is as above. The method in brief:
as §1

In assay [5] the test system is A431. The assay can be described thus: filipin (cholesterol) integrated intensity within LBPA endosomes, Z-score; higher = more cholesterol in LBPA endosomes. The method in brief:
as §1

In assay [6] the test system is HeLa MZ. The description is as above. The method in brief: as §1

Turning to `CN(C)CCOC(C)(c1ccccc1)c1ccccn1` (centres undefined) [Doxylamine succinate], the “LBPA endosome anti-LBPA integrated intensity (z-score)” value in assay [1] was -0.48; in assay [2], 0.575. Also, the entries for the “whole-cell filipin (z-score)” value in assay [3] and in assay [4] were -0.578 and -0.502, respectively. Also, the figures for the “filipin (z-score)” value in assay [5] and in assay [6] were -0.488 and -0.154, respectively.
Regarding `CC(=O)NC[C@H]1CN(c2ccc(N3CCOCC3)c(F)c2)C(=O)O1` [Linezolid], the “LBPA endosome anti-LBPA integrated intensity (z-score)” value in assay [1] is -0.619; in assay [2] it was -0.712. The “whole-cell filipin (z-score)” value in assay [3] is -0.597; in assay [4], -0.713. The “filipin (z-score)” value in assay [5] is -0.583; in assay [6], -0.674.
For `NC(=O)C(c1ccccc1)(c1ccccc1)[C@@H]1CCN(CCc2ccc3c(c2)CCO3)C1` [Darifenacin hydrobromide], the results for the “LBPA endosome anti-LBPA integrated intensity (z-score)” value in assay [1] and in assay [2] were 3.46 and 1.76, respectively. The “whole-cell filipin (z-score)” value in assay [3] came to 3.28; in assay [4], 1.47. The “filipin (z-score)” value worked out at 2.87 in assay [5] and 3.06 in assay [6].
On to `C[C@]12C=CC(=O)C=C1CC[C@@H]1[C@@H]2C(=O)C[C@@]2(C)[C@H]1CC[C@]2(O)C(=O)CO` [Prednisone], for which the “LBPA endosome anti-LBPA integrated intensity (z-score)” value is -0.485 in assay [1] and -0.977 in assay [2]. The “whole-cell filipin (z-score)” value in assay [3] is -0.505; in assay [4], 0.0271. For the same molecule, the “filipin (z-score)” value in assay [5] is -0.452; in assay [6] it was -0.412.
For `NS(=O)(=O)c1cc2c(cc1Cl)N=CNS2(=O)=O` [Chlorothiazide], the “LBPA endosome anti-LBPA integrated intensity (z-score)” value in assay [1] was -0.508; in assay [2], -0.375. The “whole-cell filipin (z-score)” value is -0.521 in assay [3] and -0.988 in assay [4]. The “filipin (z-score)” value in assay [5] was -0.472; in assay [6] it was -0.537.
Take `CC(=O)c1ccc(S(=O)(=O)NC(=O)NC2CCCCC2)cc1` [Acetohexamide]: the “LBPA endosome anti-LBPA integrated intensity (z-score)” value is -0.506 in assay [1] and -0.393 in assay [2]. In addition, the “whole-cell filipin (z-score)” value is -0.763 in assay [3] and -0.947 in assay [4]. Further, the results for the “filipin (z-score)” value in assay [5] and in assay [6] were -0.604 and -0.673, respectively.
Consider `CC[N+](C)(C)c1cccc(O)c1` [Edrophonium chloride], for which the “LBPA endosome anti-LBPA integrated intensity (z-score)” value in assay [1] was -0.613; in assay [2] it was -1.29. For the same molecule, the “whole-cell filipin (z-score)” value in assay [3] is -0.969; in assay [4], -0.842. Also, the “filipin (z-score)” value in assay [5] was -0.456; in assay [6], -0.596.
With `O=C(O)/C=C/c1ccc(Cn2ccnc2)cc1` [Ozagrel hydrochloride], the “LBPA endosome anti-LBPA integrated intensity (z-score)” value in assay [1] was -0.373; in assay [2] it was 0.0325. In addition, the “whole-cell filipin (z-score)” value in assay [3] came to 0.164; in assay [4] it was 0.704. Also, the entries for the “filipin (z-score)” value in assay [5] and in assay [6] were -0.284 and -0.0855, respectively.
For `Nc1nc(NC2CC2)c2ncn([C@H]3C=C[C@@H](CO)C3)c2n1` [Abacavir Sulfate], the entries for the “LBPA endosome anti-LBPA integrated intensity (z-score)” value in assay [1] and in assay [2] were -0.557 and -0.156, respectively. Besides, the “whole-cell filipin (z-score)” value was -0.517 in assay [3] and -0.596 in assay [4]. Also, the “filipin (z-score)” value in assay [5] is -0.478; in assay [6] it was -0.612.
In the case of `NS(=O)(=O)c1cc2c(cc1Cl)NC(C(Cl)Cl)NS2(=O)=O` (centres undefined) [Trichlormethiazide], the “LBPA endosome anti-LBPA integrated intensity (z-score)” value was -0.262 in assay [1] and 0.0655 in assay [2]. For the same molecule, the “whole-cell filipin (z-score)” value in assay [3] is -0.129; in assay [4], -0.0923. The results for the “filipin (z-score)” value in assay [5] and in assay [6] were -0.393 and -0.381, respectively.
For the molecule `CC(=O)Oc1ccccc1C(=O)Oc1ccccc1C(=O)O` [Acetylsalicylsalicylic acid], the figures for the “LBPA endosome anti-LBPA integrated intensity (z-score)” value in assay [1] and in assay [2] were -0.367 and -0.319, respectively. Moreover, the “whole-cell filipin (z-score)” value in assay [3] is -0.583; in assay [4] it was -0.226. The “filipin (z-score)” value in assay [5] is -0.456; in assay [6], -0.52.
For the molecule `CC(C[N+](C)(C)C)OC(N)=O` (centres undefined) [Bethanechol chloride], the results for the “LBPA endosome anti-LBPA integrated intensity (z-score)” value in assay [1] and in assay [2] were -0.55 and -0.64, respectively. Moreover, the results for the “whole-cell filipin (z-score)” value in assay [3] and in assay [4] were -0.316 and -0.111, respectively. Further, the “filipin (z-score)” value is -0.415 in assay [5] and -0.495 in assay [6].
For the molecule `N[C@@H](Cc1cc(I)c(Oc2ccc(O)c(I)c2)c(I)c1)C(=O)O` [Liothyronine], the “LBPA endosome anti-LBPA integrated intensity (z-score)” value in assay [1] was -0.519; in assay [2] it was 0.00578. For the same molecule, the “whole-cell filipin (z-score)” value is -0.411 in assay [3] and -0.281 in assay [4]. Further, the figures for the “filipin (z-score)” value in assay [5] and in assay [6] were -0.479 and -0.592, respectively.
Regarding `CCN(CCO)CCCC(C)Nc1ccnc2cc(Cl)ccc12` (centres undefined) [Hydroxychloroquine sulfate], the figures for the “LBPA endosome anti-LBPA integrated intensity (z-score)” value in assay [1] and in assay [2] were 0.14 and 1.98, respectively. The “whole-cell filipin (z-score)” value in assay [3] is -0.556; in assay [4], 0.249. Further, the results for the “filipin (z-score)” value in assay [5] and in assay [6] were -0.241 and 0.821, respectively.
Turning to `CO/N=C(\C(=O)N[C@@H]1C(=O)N2C(C(=O)O)=C(C[N+]3(C)CCCC3)CS[C@H]12)c1csc(N)n1` [Cefepime hydrochloride], the “LBPA endosome anti-LBPA integrated intensity (z-score)” value in assay [1] is -0.483; in assay [2] it was -1.02. Moreover, the “whole-cell filipin (z-score)” value in assay [3] is -0.176; in assay [4], -0.327. In addition, the “filipin (z-score)” value in assay [5] is -0.47; in assay [6] it was -0.504.
In the case of `CS(=O)(=O)c1ccc([C@@H](O)[C@@H](CF)NC(=O)C(Cl)Cl)cc1` [Florfenicol], the results for the “LBPA endosome anti-LBPA integrated intensity (z-score)” value in assay [1] and in assay [2] were -0.565 and -1.2, respectively. In addition, the “whole-cell filipin (z-score)” value is -0.505 in assay [3] and -0.36 in assay [4]. Also, the “filipin (z-score)” value in assay [5] is -0.528; in assay [6] it was -0.651.
On to `O=C(O)CCNC(=O)c1ccc(/N=N/c2ccc(O)c(C(=O)O)c2)cc1` [Balsalazide Sodium], for which the “LBPA endosome anti-LBPA integrated intensity (z-score)” value in assay [1] is -0.394; in assay [2], -0.755. Further, the “whole-cell filipin (z-score)” value was -0.213 in assay [3] and 0.475 in assay [4]. Moreover, the “filipin (z-score)” value is -0.386 in assay [5] and -0.346 in assay [6].
Take `OC(CCN1CCCCC1)(c1ccccc1)c1ccccc1` [Pridinol methanesulfonate salt]: the “LBPA endosome anti-LBPA integrated intensity (z-score)” value in assay [1] is -0.0313; in assay [2], 0.215. Besides, the “whole-cell filipin (z-score)” value is -0.378 in assay [3] and -0.508 in assay [4]. Further, the “filipin (z-score)” value is -0.23 in assay [5] and -0.0603 in assay [6].
Turning to `COc1ccc(CN(CCN(C)C)c2ccccn2)cc1` [Pyrilamine maleate], the “LBPA endosome anti-LBPA integrated intensity (z-score)” value in assay [1] is -0.379; in assay [2] it was 0.813. Also, the figures for the “whole-cell filipin (z-score)” value in assay [3] and in assay [4] were -0.723 and -0.374, respectively. Also, the entries for the “filipin (z-score)” value in assay [5] and in assay [6] were -0.426 and 0.0714, respectively.
Turning to `CN(C)CCCN1c2ccccc2Sc2ccccc21` [Promazine hydrochloride], the “LBPA endosome anti-LBPA integrated intensity (z-score)” value in assay [1] turned out to be 2.06; in assay [2] it was 2.59. In addition, the “whole-cell filipin (z-score)” value is 1.2 in assay [3] and -0.208 in assay [4]. Further, the “filipin (z-score)” value was determined as 1.35 in assay [5] and 1.31 in assay [6].
`CCCCC(=O)O[C@H]1CC[C@H]2[C@@H]3CCc4cc(O)ccc4[C@H]3CC[C@]12C` [Estradiol Valerate]: the “LBPA endosome anti-LBPA integrated intensity (z-score)” value in assay [1] was -0.347; in assay [2], -0.788. Moreover, the “whole-cell filipin (z-score)” value in assay [3] is 0.103; in assay [4], 0.191. Besides, the “filipin (z-score)” value in assay [5] is -0.224; in assay [6], -0.226.
As for `CC(CCc1ccccc1)NCC(O)c1ccc(O)c(C(N)=O)c1` (centres undefined) [Labetalol hydrochloride], the entries for the “LBPA endosome anti-LBPA integrated intensity (z-score)” value in assay [1] and in assay [2] were 0.794 and 1.06, respectively. In addition, the “whole-cell filipin (z-score)” value in assay [3] is 1; in assay [4], -0.0368. The figures for the “filipin (z-score)” value in assay [5] and in assay [6] were 0.489 and 0.328, respectively.
On to `C[C@]12CC[C@@H]3c4ccc(O)cc4CC[C@H]3[C@@H]1CC[C@@H]2O` [Estradiol-17 beta], for which the “LBPA endosome anti-LBPA integrated intensity (z-score)” value in assay [1] was -0.253; in assay [2], 0.492. The entries for the “whole-cell filipin (z-score)” value in assay [3] and in assay [4] were -0.4 and -1.01, respectively. Moreover, the “filipin (z-score)” value was -0.426 in assay [5] and -0.515 in assay [6].
For `COc1cc2nc(N3CCN(C(=O)C4COc5ccccc5O4)CC3)nc(N)c2cc1OC` (centres undefined) [Doxazosin mesylate], the “LBPA endosome anti-LBPA integrated intensity (z-score)” value in assay [1] is 3.8; in assay [2], 3.08. In addition, the “whole-cell filipin (z-score)” value in assay [3] amounted to 2.89; in assay [4], 1.62. Besides, the “filipin (z-score)” value in assay [5] is 2.83; in assay [6], 2.39.
